Test results from the supplement of paper PMC10849652.
Of roughly 8,800 targets only a part is listed; those with a hit were picked by preference. About 0.5% of all pairs of compound and target were hits.

How the values were obtained:
Test in all cases: log2 fold change, soluble protein after heating vs DMSO (PISA); higher = thermal stabilisation; K562 lysate, 10 uM; active = over 0.2 and 3.5 SD of the protein, either way, in both replicates (recomputed)
[1] = compound: CC1=C2C(=CC=C1)N=C(N(C2=O)C3=CC=CC=C3C)CN4C=NC5=C(N=CN=C54)N
In short: (§1)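 To prepare the extract, K562 pellets were dounce-homogenised in PBS pH 7.4 with 1 mM MgCl2, giving crude material at 1 mg/mL protein. This was treated with 10 μM compound for 30 min, then heated in aliquots for 3 min over 48°C-58°C before pooling and addition of NP-40 to 0.5% at 4°C. Centrifugation at 21,000xg for 90 min left soluble protein in the supernatant, which TMTpro 16plex LC-MS/MS quantified with equalised channel sums. Results are log-two fold changes in thermal stability compared with solvent controls, from duplicates.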

[2] = compound: Cc1sc2c(c1C)C(c1ccc(Cl)cc1)=N[C@@H](CC(=O)OC(C)(C)C)c1nnc(C)n1-2
In short: as §1

[3] = compound: c1ccc([C@@H]2C[C@H]2NC2CCNCC2)cc1
In short: as §1

[4] = compound: C1=CC=C(C=C1)[C@H](COC2=CC3=C(C=C2)NC(=O)N3)NC(=O)C4=CC=CN(C4=O)CC5=CC(=C(C=C5)F)F
In short: as §1

[5] = compound: CC1=C(SC2=C1C(=N[C@H](C3=NN=C(N32)C)CC(=O)N)C4=CC=C(C=C4)Cl)C
In short: as §1

Measured: log2 fold change

HECW2 (UniProt Q9P2P5)
inactive: [1] -0.048 | [2] -0.093

ITPR2 (UniProt Q14571)
inactive: [2] -0.171

GORASP1 (UniProt Q9BQQ3)
Sequence of UniProt Q9BQQ3 (Q9BQQ3 whole entry, looked up): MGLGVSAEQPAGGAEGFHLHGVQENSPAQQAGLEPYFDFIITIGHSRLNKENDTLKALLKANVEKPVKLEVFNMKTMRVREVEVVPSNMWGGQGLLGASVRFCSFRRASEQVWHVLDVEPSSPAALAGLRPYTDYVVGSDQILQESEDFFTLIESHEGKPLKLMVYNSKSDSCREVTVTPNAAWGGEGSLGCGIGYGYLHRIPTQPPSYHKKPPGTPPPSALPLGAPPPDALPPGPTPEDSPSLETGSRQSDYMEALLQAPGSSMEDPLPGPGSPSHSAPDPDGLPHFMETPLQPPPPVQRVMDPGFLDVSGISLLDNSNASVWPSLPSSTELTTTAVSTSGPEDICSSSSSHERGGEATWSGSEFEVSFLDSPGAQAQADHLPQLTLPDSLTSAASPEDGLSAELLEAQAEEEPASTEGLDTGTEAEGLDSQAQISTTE
inactive: [1] -0.049 | [2] -0.031 | [3] 0.042

HNRNPM (UniProt M0R019)
inactive: [1] -0.116

HAUS2 (UniProt Q9NVX0)
Sequence of UniProt Q9NVX0 (Q9NVX0 whole entry, looked up): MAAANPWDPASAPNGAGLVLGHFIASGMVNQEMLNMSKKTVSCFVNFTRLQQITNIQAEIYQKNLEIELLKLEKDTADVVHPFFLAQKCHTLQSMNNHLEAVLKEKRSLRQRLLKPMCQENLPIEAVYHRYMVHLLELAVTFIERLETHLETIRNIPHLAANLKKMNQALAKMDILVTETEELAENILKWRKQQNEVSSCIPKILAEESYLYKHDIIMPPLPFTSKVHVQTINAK
inactive: [4] -0.186 | [5] 0.148 | [1] 0.077 | [2] 0.016 | [3] 0.176

GPLD1 (UniProt P80108)
inactive: [2] 0.209

HAUS3 (UniProt Q68CZ6)
Sequence of UniProt Q68CZ6 (Q68CZ6 whole entry, looked up): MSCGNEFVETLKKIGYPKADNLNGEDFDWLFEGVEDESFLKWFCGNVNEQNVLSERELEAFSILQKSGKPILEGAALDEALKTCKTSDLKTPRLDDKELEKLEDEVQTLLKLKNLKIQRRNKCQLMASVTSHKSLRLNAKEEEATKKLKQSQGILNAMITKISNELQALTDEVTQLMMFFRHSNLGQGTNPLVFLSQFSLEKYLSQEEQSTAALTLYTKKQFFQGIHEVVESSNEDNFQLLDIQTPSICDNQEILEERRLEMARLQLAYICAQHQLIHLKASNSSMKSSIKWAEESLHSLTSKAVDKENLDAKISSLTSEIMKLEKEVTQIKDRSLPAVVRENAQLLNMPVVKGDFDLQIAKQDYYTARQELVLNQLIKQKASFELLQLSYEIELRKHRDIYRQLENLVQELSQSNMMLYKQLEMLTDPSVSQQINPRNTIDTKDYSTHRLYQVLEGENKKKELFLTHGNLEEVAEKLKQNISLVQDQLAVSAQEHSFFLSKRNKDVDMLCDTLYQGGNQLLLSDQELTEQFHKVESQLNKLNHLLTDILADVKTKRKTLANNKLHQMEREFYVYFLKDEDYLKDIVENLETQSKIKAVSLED
inactive: [4] -0.035 | [5] 0.023 | [1] 0.051 | [2] -0.032 | [3] 0.064

GPN2 (UniProt Q9H9Y4)
Sequence of UniProt Q9H9Y4 (Q9H9Y4 whole entry, looked up): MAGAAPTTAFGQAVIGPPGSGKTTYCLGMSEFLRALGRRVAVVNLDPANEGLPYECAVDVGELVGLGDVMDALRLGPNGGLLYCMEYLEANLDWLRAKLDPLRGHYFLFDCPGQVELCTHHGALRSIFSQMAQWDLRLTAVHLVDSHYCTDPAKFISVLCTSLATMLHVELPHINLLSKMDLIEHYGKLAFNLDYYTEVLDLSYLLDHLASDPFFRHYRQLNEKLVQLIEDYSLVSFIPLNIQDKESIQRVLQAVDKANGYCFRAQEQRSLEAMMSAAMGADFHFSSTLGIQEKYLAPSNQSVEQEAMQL
inactive: [1] 0.07 | [2] 0.057 | [3] -0.034

ITPRIP (UniProt Q8IWB1)
inactive: [2] 0.054

IRS2 (UniProt Q9Y4H2)
Sequence of UniProt Q9Y4H2 (Q9Y4H2 whole entry, looked up): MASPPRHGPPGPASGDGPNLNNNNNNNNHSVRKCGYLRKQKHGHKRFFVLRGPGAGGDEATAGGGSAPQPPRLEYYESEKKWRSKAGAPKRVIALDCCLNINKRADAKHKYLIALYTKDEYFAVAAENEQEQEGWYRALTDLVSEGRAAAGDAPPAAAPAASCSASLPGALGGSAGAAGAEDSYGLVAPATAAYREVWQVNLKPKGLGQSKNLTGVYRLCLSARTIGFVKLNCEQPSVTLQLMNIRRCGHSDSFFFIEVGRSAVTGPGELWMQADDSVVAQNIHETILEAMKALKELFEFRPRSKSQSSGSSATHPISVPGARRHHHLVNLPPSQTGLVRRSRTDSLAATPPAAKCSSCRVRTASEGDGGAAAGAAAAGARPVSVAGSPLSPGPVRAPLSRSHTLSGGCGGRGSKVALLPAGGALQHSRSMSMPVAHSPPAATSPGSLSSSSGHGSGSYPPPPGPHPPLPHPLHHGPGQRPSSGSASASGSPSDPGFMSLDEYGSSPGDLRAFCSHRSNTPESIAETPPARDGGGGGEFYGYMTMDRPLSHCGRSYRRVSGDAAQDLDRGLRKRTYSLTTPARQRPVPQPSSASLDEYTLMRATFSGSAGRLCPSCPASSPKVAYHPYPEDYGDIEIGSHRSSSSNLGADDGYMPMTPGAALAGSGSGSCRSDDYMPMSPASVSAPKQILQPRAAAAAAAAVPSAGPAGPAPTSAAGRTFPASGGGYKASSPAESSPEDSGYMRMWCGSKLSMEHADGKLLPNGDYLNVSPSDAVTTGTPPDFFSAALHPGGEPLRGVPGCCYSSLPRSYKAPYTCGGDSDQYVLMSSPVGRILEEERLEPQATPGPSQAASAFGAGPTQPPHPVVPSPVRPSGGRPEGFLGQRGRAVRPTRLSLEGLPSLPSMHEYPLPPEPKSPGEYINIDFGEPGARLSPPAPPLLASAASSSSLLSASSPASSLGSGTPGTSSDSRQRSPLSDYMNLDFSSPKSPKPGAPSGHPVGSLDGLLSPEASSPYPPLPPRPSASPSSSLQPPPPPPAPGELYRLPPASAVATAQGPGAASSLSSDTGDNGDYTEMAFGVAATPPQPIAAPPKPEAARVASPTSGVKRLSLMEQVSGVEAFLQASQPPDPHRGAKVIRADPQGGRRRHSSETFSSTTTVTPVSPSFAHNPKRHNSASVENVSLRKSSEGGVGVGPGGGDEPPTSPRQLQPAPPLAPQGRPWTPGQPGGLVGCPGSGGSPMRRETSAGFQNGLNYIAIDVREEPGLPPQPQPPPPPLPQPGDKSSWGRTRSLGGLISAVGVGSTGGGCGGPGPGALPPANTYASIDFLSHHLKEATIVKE
inactive: [4] -0.091 | [5] 0.246 | [2] -0.129 | [3] -0.354

HSPBAP1 (UniProt Q96EW2)
inactive: [4] 0.069 | [5] -0.022 | [2] 0.065 | [3] 0.006

INPPL1 (UniProt O15357)
inactive: [4] 0.014 | [5] 0.029 | [1] -0.021 | [2] 0.012 | [3] 0.021

ISL2 (UniProt Q96A47)
inactive: [4] 0.038 | [5] 0.058 | [2] -0.063 | [3] 0.207

GOLGA6B (UniProt A6NDN3)
Sequence of UniProt A6NDN3 (A6NDN3 whole entry, looked up): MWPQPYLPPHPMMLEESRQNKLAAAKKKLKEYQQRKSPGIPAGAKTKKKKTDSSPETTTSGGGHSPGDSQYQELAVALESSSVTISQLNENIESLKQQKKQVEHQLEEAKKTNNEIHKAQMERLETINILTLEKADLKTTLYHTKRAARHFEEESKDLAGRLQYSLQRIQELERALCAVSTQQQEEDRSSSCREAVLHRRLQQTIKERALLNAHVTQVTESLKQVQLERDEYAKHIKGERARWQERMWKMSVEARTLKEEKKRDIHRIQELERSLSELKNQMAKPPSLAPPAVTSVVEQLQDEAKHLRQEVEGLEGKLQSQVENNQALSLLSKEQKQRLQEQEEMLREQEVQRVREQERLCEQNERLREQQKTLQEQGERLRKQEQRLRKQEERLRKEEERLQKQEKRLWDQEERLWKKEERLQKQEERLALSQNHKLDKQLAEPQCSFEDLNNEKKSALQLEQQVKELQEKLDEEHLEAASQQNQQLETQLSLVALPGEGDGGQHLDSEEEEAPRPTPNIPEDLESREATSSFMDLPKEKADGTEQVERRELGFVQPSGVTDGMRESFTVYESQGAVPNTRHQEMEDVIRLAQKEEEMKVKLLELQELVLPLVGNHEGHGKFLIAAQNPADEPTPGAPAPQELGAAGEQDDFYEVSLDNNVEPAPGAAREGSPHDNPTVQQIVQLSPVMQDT
inactive: [4] -0.041 | [5] 0.006 | [1] 0.009 | [2] -0.123 | [3] 0.012

GIPC3 (UniProt Q8TF64)
inactive: [4] -0.002 | [5] 0.042 | [2] 0.013 | [3] -0.075

GTPBP6 (UniProt O43824)
inactive: [1] 0.385 | [2] -0.439 | [3] 0.118

HIST2H2BC (UniProt Q6DN03)
Sequence of UniProt Q6DN03 (Q6DN03 whole entry, looked up): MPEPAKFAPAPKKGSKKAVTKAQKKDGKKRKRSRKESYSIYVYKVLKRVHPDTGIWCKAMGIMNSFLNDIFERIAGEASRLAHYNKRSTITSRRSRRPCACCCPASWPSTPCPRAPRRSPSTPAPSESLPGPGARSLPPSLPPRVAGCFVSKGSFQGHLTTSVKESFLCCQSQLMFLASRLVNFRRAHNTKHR
inactive: [4] -0.03 | [5] 0.065 | [1] 0.014 | [2] 0.003 | [3] 0.165

HNRNPUL1 (UniProt M0R247)
inactive: [4] 0.059 | [5] -0.014 | [3] -0.044

KATNBL1 (UniProt Q9H079)
inactive: [1] -0.111 | [2] -0.012 | [3] -0.071

IPP (UniProt Q9Y573)
inactive: [1] -0.009 | [2] -0.099 | [3] 0.02

GSTCD (UniProt Q8NEC7)
inactive: [4] -0.048 | [5] -0.048 | [1] -0.076 | [2] -0.055 | [3] 0.007

GNB4 (UniProt Q9HAV0)
Sequence of UniProt Q9HAV0 (Q9HAV0 whole entry, looked up): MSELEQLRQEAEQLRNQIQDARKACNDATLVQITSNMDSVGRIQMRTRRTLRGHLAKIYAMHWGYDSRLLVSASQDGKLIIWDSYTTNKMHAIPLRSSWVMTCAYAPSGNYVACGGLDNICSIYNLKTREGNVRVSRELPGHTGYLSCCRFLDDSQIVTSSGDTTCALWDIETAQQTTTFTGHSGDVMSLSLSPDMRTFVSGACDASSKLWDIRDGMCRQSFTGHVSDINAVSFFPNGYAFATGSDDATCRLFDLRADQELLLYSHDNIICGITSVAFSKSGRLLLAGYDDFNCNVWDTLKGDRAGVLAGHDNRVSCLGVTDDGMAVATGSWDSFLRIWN
inactive: [4] 0.162 | [5] -0.074 | [2] 0.031 | [3] -0.05

HYDIN (UniProt Q4G0P3)
inactive: [1] -0.069 | [2] -0.078

HMGA1 isoform 2 (UniProt P17096)
inactive: [2] 0.055 | [3] 0.419

IFNGR1 (UniProt P15260)
Sequence of UniProt P15260 (P15260 whole entry, looked up): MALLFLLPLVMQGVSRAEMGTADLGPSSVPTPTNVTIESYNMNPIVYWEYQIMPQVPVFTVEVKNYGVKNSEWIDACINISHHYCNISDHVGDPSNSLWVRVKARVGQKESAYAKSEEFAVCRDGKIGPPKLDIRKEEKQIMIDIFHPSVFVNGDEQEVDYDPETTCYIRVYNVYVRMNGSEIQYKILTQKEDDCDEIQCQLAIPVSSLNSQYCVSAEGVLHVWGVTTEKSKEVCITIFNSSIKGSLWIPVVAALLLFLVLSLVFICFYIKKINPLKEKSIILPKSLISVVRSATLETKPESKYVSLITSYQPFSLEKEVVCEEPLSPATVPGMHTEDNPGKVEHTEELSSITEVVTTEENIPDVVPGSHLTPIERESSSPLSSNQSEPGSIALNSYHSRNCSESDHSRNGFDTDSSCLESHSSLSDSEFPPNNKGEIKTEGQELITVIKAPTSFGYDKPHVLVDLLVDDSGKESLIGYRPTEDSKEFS
inactive: [4] 0.094 | [5] 0.083 | [1] 0.142 | [2] -0.299 | [3] -0.479

IGFBP4 (UniProt P22692)
Sequence of UniProt P22692 (P22692 whole entry, looked up): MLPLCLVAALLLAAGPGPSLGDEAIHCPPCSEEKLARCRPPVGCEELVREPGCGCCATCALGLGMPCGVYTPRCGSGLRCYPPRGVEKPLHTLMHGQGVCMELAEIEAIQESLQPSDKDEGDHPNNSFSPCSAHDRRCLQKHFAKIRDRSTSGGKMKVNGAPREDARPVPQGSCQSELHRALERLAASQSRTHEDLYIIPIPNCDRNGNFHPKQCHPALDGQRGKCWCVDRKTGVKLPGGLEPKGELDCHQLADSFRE
inactive: [4] 0.135 | [5] -0.099 | [2] -0.032 | [3] -0.171

ISOC2 (UniProt Q96AB3)
inactive: [4] -0.014 | [5] 0.035 | [1] 0.085 | [2] 0.03 | [3] -0.031

HOMER3 (UniProt Q9NSC5)
inactive: [4] 0.072 | [5] -0.276 | [3] 0

H3-3A (UniProt P84243)
inactive: [4] 0.059 | [5] 0.016 | [1] 0.024 | [3] -0.004
